Source: PubChem BioAssay (National Center for Advancing Translational Sciences (NCATS))
TDP1 cell noCPT = qHTS for Inhibitors of human tyrosyl-DNA phosphodiesterase 1 (TDP1): qHTS in cells in absence of CPT; Potency, µM (highest dose often 46.2 µM), for inactives: top-dose activity change, negative = growth inhibition, actives largely listed as inhibitors; hit rate 15% among 420,000; DT40 Tdp1-/- hTDP1 cells, no CPT, ATP luminescence, 48 h; also: % is scaled to controls: 0 for no effect and ±100 for the full control effect; nearly all actives have a fitted effect of over 55% in size
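Luminescent ATP content (CellTiter-Glo) served as the growth readout. Knockout chicken DT40 cells expressing human TDP1 were exposed to compounds without camptothecin for a minimum 48 hr at 37 °C.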
DT40 TDP1 CPT = DT40-hTDP1 cell growth loss with CPT. chicken DT40 Tdp1-/-;hTDP1 cells + 20 nM CPT, ATP luminescence, 48 h. hit rate 12% among 420,000. Potency, µM (doses to about 46.2 µM), inactives show top-dose activity change, negative = growth inhibition, hits mostly inhibitors; also: % is scaled to controls: 0 for no effect and ±100 for the full control effect; nearly all actives have a fitted effect of over 55% in size
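Chicken DT40 Tdp1-/- cells complemented with human TDP1, 400 cells/well, exposed to compounds plus 20 nM camptothecin for at least 48 h at 37 C; viability read as ATP content by CellTiter-Glo luminescence.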
TGFb inhibitor = inhibitors of TGF-b signaling. AID 588855. HepG2 CAGA-GFP TGF-b/SMAD3 reporter, GFP fluorescence, 18 h; TGF-beta stimulated, 500 pg/mL final. Potency, µM (doses to about 46.1 µM), for inactives: at the highest dose activity, negative = inhibition, most hits filed as inhibitors. hit rate 1.2% among 410,000; also: % is scaled to controls: 0 for no effect and ±100 for the full control effect; nearly all actives have a fitted effect of over 65% in size
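HEPG2 CAGA-GFP, 1000 cells/well; 2 h settle, 37 C; cpd via pin tool; TGF-b 500 pg/mL final; 18 h, 37 C; GFP imaging ex488/em500-530; %Activity normalised to -TGF-b and +DMSO controls; CRC fit, curve class.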
ATXN2 expr inh = reduces ATXN2 reporter expression in HEK-293 cells; Potency, µM (series often up to 57 µM), for the others: at the highest dose activity change, negative = inhibition, actives largely listed as inhibitors; HEK-293 ATXN2-luciferase reporter, luminescence, 24 h; hit rate 0.72% among 360,000; AID 1745845; also: % is scaled to controls: 0 for no effect and ±100 for the full control effect; nearly all actives have a fitted effect of over 55% in size
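qHTS (up to 57 uM final) was run with 24 h compound exposure of reporter cells at 37 °C. Each well was multiplexed: SteadyGlo luminescence measured ATXN2-luciferase expression after a fluorogenic Gly-Phe-AFC viability readout (25 uM final).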
HepG2 tox = counter-screen for TGF-b inhibitors: cytotoxicity in HepG2 cells; HepG2 CAGA-GFP viability, ATP luminescence, 18 h; Potency, µM (titrated, usually from 46.1 µM), for inactives: top-dose activity change, negative = cytotoxicity, hits mostly cytotoxic; hit rate 0.76% among 410,000; AID 588856
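CellTiter-Glo luminescence gave cytotoxicity after 18 hours at 37 degrees C. The cells were HepG2 CAGA-GFP in 1% FBS DMEM, stimulated with 500 pg/mL TGF-beta after compound addition. %Activity was normalised to no-cell wells (complete cell-killing) and DMSO (no toxicity), and curves were fitted and classified.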
S2 tox = viability counter-screen for ATXN expression inhibitors; S2 cells (HEK-293 line with an ATXN2-luciferase reporter) viability, CellTiter-Fluor protease fluorescence, 24 h; AID 651635; hit rate 0.49% among 400,000; Potency, µM (top dose mostly 56.7 µM), actives largely listed as cytotoxic; also: nearly all actives have a fitted effect of over 40% in size
Numbers without * were called inactive; i = inactive; u = inconclusive; x = no result given; [ ] = another dose, or the depositor's remark. The list is not random: actives were taken first. Their share in the collection is about 17%. Calls follow the shape of the dose curve; as a rule, active = well fitted curve in the direction sought with a large enough effect; inconclusive = small, poorly fitted or top-dose-only effect, or another doubt; inactive = no such curve, though single readings can be large; an effect the other way counts as inactive or inconclusive. Potency is read from the fitted curve at half-maximal effect.

SMILES	TDP1 cell noCPT	DT40 TDP1 CPT	TGFb inhibitor	ATXN2 expr inh	HepG2 tox	S2 tox
COc1ccc2oc(C(=O)OCC(=O)Nc3ccc(C)c(S(=O)(=O)N4CCOCC4)c3)c(C)c2c1	-3%	1%	-12%	x	-16%	i
CCc1nc(C)cn1S(=O)(=O)c1cc(C)c(OC)c(C)c1C	10µM*	8.2µM*	u	-25%	-27%	i
CC(C)OCCCNC(=O)NC(=O)c1ccc(Cl)cc1	26µM*	u	1%	8%	-23%	x
Cc1ccc(S(=O)(=O)c2nnn3c2nc(NCCCN2CCCC2=O)c2ccccc23)cc1C	-14%	u	0%	-20%	-15%	i
COc1cc2ncnc(NCc3ccc(C)cc3)c2cc1OC	23µM*	u	-7%	-7%	-40%	i
Oc1c(Br)cc(Br)cc1-c1nc2ccccc2s1	-9%	-11%	7%	7%	-9%	i
O=C(CCN1CCN(c2ccccc2)CC1)Nc1ccc(Cl)cc1	-25%	0%	-12%	-2%	-31%	u
O=S(=O)(NCc1ccc2c(c1)OCO2)c1c(F)cc(F)cc1Br	-25%	-24%	4%	14%	0%	i
Cc1cc(C)cc(N(CC(=O)Nc2c(C)cc(C)cc2C)S(=O)(=O)c2c(C)nn(C)c2C)c1	u	u	u	3%	-7%	i
Cc1ccc(-n2c(CCc3ccccc3)nnc2SCC(=O)NCc2ccccc2)cc1C	23µM*	u	u	-2%	-29%	i
C/C(=N\N=C(N)N)c1cccc(Cl)c1	8.2µM*	16µM*	1%	-22%	-42%	i
CCSc1nc2ccccc2n1CC(N)=O	-7%	-17%	40%	0%	9%	i
COc1ccc(CN2C(=O)C(CC(C)C)Nc3ncnc(N4CCOCC4)c32)cc1 (stereo unspecified)	-9%	3%	6%	1%	-6%	i
COc1ccc(NC(=O)c2cc(-c3cc(Cl)ccc3C)n[nH]2)c(OC)c1	u	u	-6%	-33%	-6%	i
Cc1ccnc(NS(=O)(=O)c2ccc(NC(=O)c3nc(SC(C)C)ncc3Cl)cc2)n1	u	-16%	-13%	-2%	-43%	i
COc1ccc([N+](=O)[O-])cc1NC(=O)Nc1cccc(Cl)c1	9.2µM*	12µM*	0%	u	-25%	i
Cc1cc(N2CCN(S(=O)(=O)c3ccc(Cl)c(Cl)c3)CC2)c2ccccc2n1	16µM*	u	u	-30%	-43%	i
O=C(O)c1ccc(C2SCC(=O)N2Cc2ccccc2)cc1 (stereo unspecified)	-1%	5%	3%	-2%	3%	i
CCOC(=O)C1(CCOc2ccccc2)CCN(Cc2ccc(COC)o2)CC1	u	7.3µM*	-11%	0%	-17%	i
CCOC(=O)c1ccccc1S(=O)(=O)N1CCN(c2nc(-c3cccs3)nc3ccccc23)CC1	11µM*	11µM*	x	x	x	x
CN(C)C(CNC(=O)CCCN1C(=O)c2cccc3cccc(c23)C1=O)c1ccccc1 (stereo unspecified)	u	u	-12%	-25%	-13%	i
O=C(NCc1ccccc1)c1cccc2c(-c3ccc(F)c(F)c3)coc12	u	u	u	8%	-19%	i
CCOC(=O)N1CCN(S(=O)(=O)c2cc(-c3nn4c(C)nnc4c4ccccc34)ccc2C)CC1	26µM*	u	-4%	5%	-14%	i
CN(C)c1ccc([C@@H]2[C@@H]([N+](=O)[O-])[C@H]3C=Cc4ccccc4N3[C@H]2C(=O)c2ccc(Cl)cc2)cc1	7.3µM*	6.5µM*	0%	1%	-15%	i
Cc1ccc(C)c(C(=O)CCC(=O)Nc2ccc(F)cc2)c1	7%	-1%	0%	-5%	2%	i
SMILES	TDP1 cell noCPT	DT40 TDP1 CPT	TGFb inhibitor	ATXN2 expr inh	HepG2 tox	S2 tox
CC(Nc1oc(-c2ccc(COc3ccccc3)o2)nc1C#N)c1ccccc1 (stereo unspecified)	9.2µM*	6.5µM*	u	u	11µM*	u
Cc1cc(C)n(CCc2nc3c4ccccc4nc(N4CCN(c5cccc(C)c5C)CC4)n3n2)n1	u	u	10%	-2%	16%	i
COc1nc(OC)nc(N2CCCCCC2)n1	-15%	u	2%	1%	-8%	i
Cc1ccc(NC(=O)C2CCCN(S(=O)(=O)c3c(C)n[nH]c3C)C2)c(C)c1 (stereo unspecified)	-21%	6%	-8%	-5%	-2%	i
O=C(O)/C=C/C(=O)Nc1ccc(-c2ccccc2)cc1	-1%	-4%	-1%	13%	-4%	i
Cc1ccc(NC(=O)NCCc2c(C)nn(C)c2C)cc1Cl	23µM*	u	-1%	13%	-20%	i
COc1ccc(Nc2nc(-c3ccccc3)nc3ccccc23)c(OC)c1	21µM*	u	-17%	-16%	-22%	i
Cn1c(=O)[nH]c(=O)c2c1nc1n2CCCN1Cc1ccccc1	-22%	-12%	-15%	7%	2%	i
COCCCNC(=O)c1csc([C@@H]2O[C@H](CO)[C@H](O)[C@H](O)[C@H]2O)n1	4%	2%	5%	9%	1%	i
O=C(CSC1=NC2(CCCCCC2)N=C1c1ccccc1)Nc1ccc2c(c1)OCCO2	u	u	-19%	-32%	-18%	u
Cc1ccc(N=Cc2cc3c(cc2O)OC(N)=C(C#N)C3c2ccccc2)cc1 (stereo unspecified)	16µM*	u	-19%	u	-2%	u
CC(/C=N/NC(=O)CSc1nc(C)cc(C)n1)=C\c1ccccc1	u	u	65%	-13%	-1%	i
C=CCNc1nc(-c2ccccc2)c(C(=O)OCC)cc1C#N	10µM*	u	0%	-24%	-4%	i
COc1cccc(CN2CC(C(=O)N(C)CC3CCOCC3)CCC2=O)c1 (stereo unspecified)	0%	8%	16%	-4%	13%	i
O=c1ccnc(SCCc2ccc([N+](=O)[O-])cc2)[nH]1	u	-17%	1%	2%	-43%	i
